These results are taken from PubChem BioAssay.

Activity calls are given as the source filed them. Unless noted, the rule behind the calls is not given here.

Assay [1] in a line: compounds binding Alexa647 anti-His antibody – biochemical, small-molecule microarray, 635 nm fluorescence, artefact control for SMM control protein annotation, primary screen (AID 1128).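 Note: score merges feature fluorescence with signal-to-noise for each printed compound spot.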 The note with it: higher = more signal.
Assay [2] concerns Human papillomavirus type 1a E7 protein (residues 1-88). The assay is described as follows: HPV1a E7 small-molecule binders, primary screen, biochemical, small-molecule microarray, residues 1-88, 635 nm (AID 1129). The note with it: small-molecule microarray binding, fluorescence 635 nm; higher = more signal.
Assay [3] deals with Focal adhesion kinase 1 (Homo sapiens) (UniProt Q05397). Kind of assay: PTK2 protein binding on printed compound slides – biochemical, small-molecule microarray, 635/667 nm fluorescence, BSA, DTT, primary screen (AID 1130).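 Note: composite of spot emission at 667 nm and signal to noise over triplicate slides.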 The note with it: 635 nm fluorescence, higher = more signal.
The test system of assay [4] is Fibrinogen (Alexa647-labelled). The assay is described as follows: Alexa647-fibrinogen binding to printed small molecules – biochemical, small-molecule microarray, 635/667 nm fluorescence, artefact control for SMM control-protein annotation, profiling panel (AID 1131).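 Note: z-score merges 667 nm fluorescence with per-spot signal-to-noise over triplicate slides.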 The note with it: fibrinogen-A647 binding fluorescence, higher = more signal.
In assay [5] the target is Follistatin (Homo sapiens) (UniProt P19883). Kind of assay: FST protein binding to printed compounds – biochemical, small-molecule microarray, 635/667 nm fluorescence, primary screen (AID 1132). The note with it: 635 nm fluorescence, higher = more signal.
The target of assay [6] is Fibroblast growth factor 2 (Homo sapiens) (UniProt P09038). Kind of assay: basic fibroblast growth factor binding to printed compounds – biochemical, small-molecule microarray, 635/667 nm fluorescence, primary screen (AID 1133). The note with it: FGF2, fluorescence 635/667, higher = more signal.
Assay [7] can be described thus: JC-1 mitochondrial potential readout, lung cancer cells – cell-based, A549, JC-1 fluorescence, basal, 24 h, 100 nL, profiling panel (AID 1138).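 Note: A549 lung adenocarcinoma cells under basal conditions with no added stimulus; test concentration not given here.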 The note with it: higher = more signal.
Another assay concerns Lefty1. The assay is described as follows: Lefty1 protein binding to printed compounds – biochemical, small-molecule microarray, 635/667 nm fluorescence, primary screen (AID 1139). The note with it: fluorescence 635/667, higher = more signal.
Assay [8] has as its system wheat germ agglutinin (Triticum aestivum), Alexa647-labelled. Kind of assay: Alexa647-WGA lectin binding to printed small molecules – biochemical, small-molecule microarray, 635/667 nm fluorescence, artefact control for SMM control-protein annotation, profiling panel (AID 1140).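 Note: score merges 667 nm feature emission with signal to noise over triplicate slides.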 The note with it: WGA-A647 binding, 635 nm fluorescence, higher = more signal.
Assay [9] concerns the target Luciferin 4-monooxygenase (Photinus pyralis) (UniProt P08659). Kind of assay: inhibition of purified Photinus pyralis luciferase – biochemical, luminescence, purified enzyme, 2006 set, primary screen (AID 1141).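 Note: cell-free assay with purified firefly luciferase at 100 ng per well in PBS; test concentration not given here.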 The note with it: purified firefly luciferase, SteadyGlo luminescence, 30 min; higher = more signal, called active from +8 up or from −8 down.
Assay [10] relates to Wnt5a (protein binding on small-molecule microarray). The assay is described as follows: small molecules binding Wnt5a protein – biophysical, small-molecule microarray, 635/667 nm fluorescence, primary screen (AID 1142).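 Note: fluorescence read at 667 nm with signal to noise per printed feature.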 The note with it: 635 nm fluorescence, higher = more signal.
Assay [11] can be described thus: ATP-based viability of Huh7 replicon cells – cell-based, CellTiter-Glo luminescence, basal, 48 h, cytotoxicity control for HCV replication inhibitor project, primary screen (AID 1143).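 Note: Huh7 hepatoma cells carrying a hepatitis C replication reporter with no stimulus; test concentration not given here.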 The note with it: higher = more signal, called active from +8 up or from −8 down. (In antiviral work, replicon cells carry a viral genome segment that copies itself.)
A short description of assay [12]: Pseudomonas biofilm growth suppression – PAO1 strain, BacTiter-Glo luminescence, LB-PBS, primary screen (AID 1144). The note with it: P. aeruginosa PAO1 biofilm, 12 h, higher = more signal.
Assay [13] in a line: basal CRE-LacZ reporter activity in PC12 – cell-based, unstimulated, primary screen (AID 1145). The note with it: no forskolin, luminescence, 4.5 h, higher = more signal, called active from +8 up or from −8 down.
A short description of assay [14]: forskolin-driven CRE-LacZ activity in PC12 – cell-based, CRE-LacZ reporter, forskolin-stimulated, primary screen (AID 1146).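 Note: PC12 cells with 6xCRE LacZ reporter stimulated by forskolin 10 µM; beta-galactosidase reporter signal reflecting CREB driven transcription.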 The note with it: luminescence, 4.5 h, higher = more signal, called active from +8 up or from −8 down.
The target of assay [15] is Streptavidin (Streptomyces avidinii) (UniProt P22629). Kind of assay: compounds binding control protein streptavidin – biophysical, small-molecule microarray, 635/667 nm fluorescence, artefact control for SMM compound annotation, primary screen (AID 1147).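 Note: signal reflects streptavidin binding to arrayed compounds as a control protein.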 The note with it: higher = more signal.
A short description of assay [16]: probe aInhba binding on compound microarray – biochemical, small-molecule microarray, 635/667 nm fluorescence, primary screen (AID 1148).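 Note: score merges 667nm spot fluorescence with signal-to-noise for antibody binding to printed compounds.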 The note with it: higher = more signal.
Assay [17] has as its target Torsin-1A (Homo sapiens) (UniProt O14656). The assay is described as follows: TOR1A wild-type binding on microarray – cell lysate, small-molecule microarray, lysate, 635/667 nm, primary screen (AID 1149). The note with it: COS7 hTOR1A-WT lysate, 635 nm fluorescence, higher = more signal.
The target is the same in assay [18]. Kind of assay: torsin A mutant lysate binding on microarrays – cell lysate, small-molecule microarray, COS7 lysate, 635/667 nm fluorescence, primary screen (AID 1150).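 Note: score pools 667 nm emission and signal to noise measuring lysate protein binding.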 The note with it: COS7 hTOR1A mutant lysate, 635 nm fluorescence, higher = more signal.
The test system of assay [19] is Sonic hedgehog protein (Shh). The assay is described as follows: Sonic hedgehog microarray binding compounds – biochemical, small-molecule microarray, 635/667 nm fluorescence, primary screen (AID 1151).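 Note: Shh protein binding to compounds spotted on small-molecule microarray slides; score combines spot fluorescence intensity with signal-to-noise across triplicate slides.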 The note with it: 635 nm fluorescence, higher = more signal.

Follistatin (Homo sapiens), sequence (P19883 whole entry, looked up): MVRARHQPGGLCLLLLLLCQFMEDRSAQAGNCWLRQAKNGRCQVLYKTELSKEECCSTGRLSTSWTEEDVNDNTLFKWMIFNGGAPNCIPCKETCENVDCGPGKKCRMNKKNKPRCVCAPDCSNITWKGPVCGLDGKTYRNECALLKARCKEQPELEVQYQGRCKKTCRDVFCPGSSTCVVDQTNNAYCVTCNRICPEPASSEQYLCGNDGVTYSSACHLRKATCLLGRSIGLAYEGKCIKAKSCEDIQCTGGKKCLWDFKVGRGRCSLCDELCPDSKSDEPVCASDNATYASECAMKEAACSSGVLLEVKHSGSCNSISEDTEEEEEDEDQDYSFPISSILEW
Fibroblast growth factor 2 (Homo sapiens), sequence (P09038 whole entry, looked up): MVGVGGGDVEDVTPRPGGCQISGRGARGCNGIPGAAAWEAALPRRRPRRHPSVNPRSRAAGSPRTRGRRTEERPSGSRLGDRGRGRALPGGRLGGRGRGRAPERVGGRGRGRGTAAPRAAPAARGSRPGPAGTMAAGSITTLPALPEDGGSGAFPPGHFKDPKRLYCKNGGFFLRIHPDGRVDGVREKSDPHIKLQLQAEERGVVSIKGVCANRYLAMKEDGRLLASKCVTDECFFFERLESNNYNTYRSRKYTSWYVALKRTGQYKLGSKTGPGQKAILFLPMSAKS
Streptavidin (Streptomyces avidinii), sequence (P22629 whole entry, looked up): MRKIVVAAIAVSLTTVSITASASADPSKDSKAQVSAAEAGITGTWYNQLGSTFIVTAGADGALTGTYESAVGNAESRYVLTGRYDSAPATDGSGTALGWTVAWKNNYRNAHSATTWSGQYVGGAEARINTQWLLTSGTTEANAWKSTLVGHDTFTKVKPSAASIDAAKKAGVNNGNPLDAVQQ
Luciferin 4-monooxygenase (Photinus pyralis), sequence (P08659 whole entry, looked up): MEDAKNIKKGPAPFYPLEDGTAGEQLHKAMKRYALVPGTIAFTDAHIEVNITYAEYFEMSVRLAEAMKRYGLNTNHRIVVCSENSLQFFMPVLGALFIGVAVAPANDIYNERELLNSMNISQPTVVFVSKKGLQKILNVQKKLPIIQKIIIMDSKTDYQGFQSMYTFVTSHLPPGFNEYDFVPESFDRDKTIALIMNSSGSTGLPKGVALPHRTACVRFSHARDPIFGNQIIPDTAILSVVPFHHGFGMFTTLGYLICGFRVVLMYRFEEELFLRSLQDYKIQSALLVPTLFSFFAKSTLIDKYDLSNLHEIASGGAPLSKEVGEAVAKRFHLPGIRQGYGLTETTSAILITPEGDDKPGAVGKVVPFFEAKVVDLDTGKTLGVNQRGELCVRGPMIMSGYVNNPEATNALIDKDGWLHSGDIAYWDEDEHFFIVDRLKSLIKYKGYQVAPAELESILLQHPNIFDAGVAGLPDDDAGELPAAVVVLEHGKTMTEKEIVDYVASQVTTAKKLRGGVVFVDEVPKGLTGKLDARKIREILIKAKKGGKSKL
Focal adhesion kinase 1 (Homo sapiens), sequence (Q05397 whole entry, looked up): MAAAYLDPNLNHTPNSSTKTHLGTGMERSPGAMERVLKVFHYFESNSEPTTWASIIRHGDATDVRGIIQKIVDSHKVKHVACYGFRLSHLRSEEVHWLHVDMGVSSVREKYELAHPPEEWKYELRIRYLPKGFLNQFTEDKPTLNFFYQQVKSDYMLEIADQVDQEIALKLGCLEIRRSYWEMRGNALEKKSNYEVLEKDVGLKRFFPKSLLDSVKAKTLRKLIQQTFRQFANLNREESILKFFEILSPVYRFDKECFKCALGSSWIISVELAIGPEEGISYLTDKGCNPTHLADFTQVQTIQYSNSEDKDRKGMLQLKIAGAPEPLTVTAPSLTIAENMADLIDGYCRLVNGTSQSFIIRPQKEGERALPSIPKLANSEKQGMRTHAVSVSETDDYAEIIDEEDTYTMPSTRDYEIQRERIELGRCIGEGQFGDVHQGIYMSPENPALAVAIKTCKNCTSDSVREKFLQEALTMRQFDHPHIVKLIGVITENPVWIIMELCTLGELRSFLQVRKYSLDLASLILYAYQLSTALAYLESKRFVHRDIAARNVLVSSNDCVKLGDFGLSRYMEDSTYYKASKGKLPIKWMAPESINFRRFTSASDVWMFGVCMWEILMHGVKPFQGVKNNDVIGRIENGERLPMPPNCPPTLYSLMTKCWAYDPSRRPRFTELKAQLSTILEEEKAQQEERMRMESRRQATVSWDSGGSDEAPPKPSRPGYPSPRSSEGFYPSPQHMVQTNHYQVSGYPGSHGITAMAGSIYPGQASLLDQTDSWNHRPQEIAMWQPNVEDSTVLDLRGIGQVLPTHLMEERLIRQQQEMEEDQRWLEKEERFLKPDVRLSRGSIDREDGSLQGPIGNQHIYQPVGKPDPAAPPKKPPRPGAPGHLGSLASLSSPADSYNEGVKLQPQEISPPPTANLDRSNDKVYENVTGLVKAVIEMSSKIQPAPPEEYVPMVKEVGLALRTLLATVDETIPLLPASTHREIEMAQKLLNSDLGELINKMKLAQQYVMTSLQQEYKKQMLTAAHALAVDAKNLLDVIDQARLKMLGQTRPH
Torsin-1A (Homo sapiens), sequence (O14656 whole entry, looked up): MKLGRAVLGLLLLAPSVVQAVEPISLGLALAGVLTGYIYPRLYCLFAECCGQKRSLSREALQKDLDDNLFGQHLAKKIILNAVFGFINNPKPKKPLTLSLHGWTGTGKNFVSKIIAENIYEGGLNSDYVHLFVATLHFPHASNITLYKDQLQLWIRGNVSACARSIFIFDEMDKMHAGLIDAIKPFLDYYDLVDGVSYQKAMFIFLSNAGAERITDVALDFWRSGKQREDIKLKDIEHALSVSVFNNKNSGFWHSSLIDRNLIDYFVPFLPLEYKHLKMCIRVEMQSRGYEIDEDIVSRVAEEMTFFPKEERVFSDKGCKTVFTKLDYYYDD

`N#Cc1ccc(C(O)C2C=CC3C(=O)N(c4ccccc4)C(=O)C3N2Nc2ccc([N+](=O)[O-])cc2)cc1` (stereo not given): the composite z-score was 2.33 in assay [1]; 1.25 in assay [2]; 0.895 in assay [3]; 0.991 in [4]; 0.499 in assay [5]; -0.207 in assay [6]. Also, the composite z-score in the assay on Lefty1 is -0.44; in [8], 1.4; in [10], 0.488; in assay [15], 1.86; in assay [16] it was 0.252; in the assay with Torsin-1A (Homo sapiens) [17], 0.0605. The composite z-score in the assay with Torsin-1A (Homo sapiens) [18] is 0.212; in [19], -0.51. Also, the z-score in assay [7] was -2.34; in assay [9], 0.279 (inactive); in [11], -0.843 (inactive); in assay [12], -0.532 (inactive); in assay [13] it was -0.0696 (inactive); in assay [14], -1.24 (inactive).
`CCCCC(O)C1C=CC2C(=O)N(C)C(=O)C2N1Nc1ccccc1` (stereo not given): the composite z-score was 1.86 in assay [1]; 0.603 in assay [2]; 0.383 in assay [3]; 0.416 in assay [4]; 0.0471 in assay [5]; -0.614 in assay [6]. The composite z-score with Lefty1 is -0.291; in [8], 0.0187; in assay [10] it was 0.0991; in assay [15], 0.264; in assay [16] it was 0.106; with Torsin-1A (Homo sapiens) [17], 0.29. The composite z-score with Torsin-1A (Homo sapiens) [18] was 0.0531; in assay [19] it was -0.768. Moreover, the z-score in [7] is -0.771; in [9], 0.16 (inactive); in [11], 0.898 (inactive); in [12], -0.556 (inactive); in [13], -0.14 (inactive); in assay [14], 0.721 (inactive).
Turning to `O=C1O[C@@H](c2ccccc2)[C@@H](c2ccccc2)N2[C@@H](c3ccc(OCCO)cc3)[C@]3(C(=O)Nc4ccc(C#CCCO)cc43)[C@@H](C(=O)Nc3nc4ccccc4s3)[C@H]12`, the composite z-score in [1] amounted to 0.324; in assay [2], 1.13; in [3], 0.256; in assay [4], 0.978; in assay [5] it was 1.4; in assay [6], 0.474. For the same compound, the composite z-score turned out to be 0.502 with Lefty1; 0.468 in assay [8]; 0.482 in assay [10]; 1.05 in assay [15]; 0.0291 in assay [16]; 0.222 with Torsin-1A (Homo sapiens) [17]. Further, the composite z-score with Torsin-1A (Homo sapiens) [18] turned out to be 0.79; in [19], 0.589. Further, the z-score in assay [7] was -2.19; in assay [9] it was -0.7 (inactive); in [11], -2.56 (inactive); in assay [12], -0.397 (inactive); in assay [13], 0.389 (inactive); in [14], 0.0759 (inactive).
With `C=C(CCCC)C(=O)CC[C@H](OC(C)=O)c1ccccc1OCCO`, the composite z-score was 0.0808 in [1]; -0.167 in assay [2]; -0.176 in assay [3]; -0.107 in [4]; 1.16 in assay [5]; 0.105 in assay [6]. The composite z-score with Lefty1 is 1.36; in assay [8] it was 0.737; in [10], 0.241; in assay [15] it was -0.478; in [16], 0.0902; with Torsin-1A (Homo sapiens) [17], -1.49. Besides, the composite z-score was -0.447 with Torsin-1A (Homo sapiens) [18] and 1.42 in [19]. Besides, the z-score in [7] was -0.012; in assay [9], -0.722 (inactive); in assay [11] it was -4.57 (inactive); in assay [12], 1.09 (inactive); in [13], 8.25 (active); in [14], -0.195 (inactive).
For the compound `CCCCCCCCCCC(O)C1C=CC2C(=O)N(C)C(=O)C2N1N1CCCCC1` (stereo not given), the composite z-score in assay [1] was 0.373; in [2] it was -0.768; in assay [3] it was 0.0399; in assay [4], -1.27; in [5], -2.14; in [6], -1.02. The composite z-score in the assay on Lefty1 was -1.84; in assay [8], -0.325; in assay [10], -0.542; in [15], -0.862; in assay [16] it was -0.0762; with Torsin-1A (Homo sapiens) [17], -0.0728. Also, the composite z-score is 0.522 with Torsin-1A (Homo sapiens) [18] and -1.89 in [19]. The z-score in assay [7] is 0.44; in [9], -0.224 (inactive); in [11], -0.6 (inactive); in assay [12] it was 0.816 (inactive); in assay [13], 0.0569 (inactive); in assay [14], 1.39 (inactive).
